# Screens: PubChem, National Center for Advancing Translational Sciences (NCATS)
# BRCA1 expr up – BRCA1 expression activation; MCF7-BRCA1-FFLuc reporter, luminescence, 48 h; response scale: scaled: vehicle 0%, 10 µM genistein 100%; Potency, µM (highest dose often 46.1 µM), most hits filed as activators; 380,000 tested, 1.1% active; AID 624202; note: nearly all actives have a fitted effect of over 80% in size
#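 MCF7-BRCA1-FFLuc, 2000 cells/well; 2 h attach, 37 °C/5% CO2; compound 48 h; luciferase substrate 15 min; luminescence end-point. Norm. to genistein 10 microM max activation and DMSO; concentration-response curves fitted.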
# Tb PFK block – blocks T. brucei phosphofructokinase; Potency, µM (titrated, usually from 57.5 µM), hits mostly inhibitors; O15648; T. brucei PFK, ADP-Glo luminescence; AID 485367; 330,000 tested, 0.17% active; note: nearly all actives have a fitted effect of over 60% in size
#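 ADP-Glo luminescence quantified ADP after 45 min at room temperature, with 1.25 nM T. brucei PFK, 0.1 mM ATP and 0.5 mM fructose-6-phosphate in pH 8.0 TEA buffer. qHTS titrations up to 57 µM; curves classified by quality.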
# PLK1 PBD block – blocks phosphopeptide binding to human PLK1 polo-box domain; P53350; Plk1 PBD binding of FITC phosphopeptide, fluorescence polarization; Potency, µM, hits mostly inhibitors; 360,000 tested, 2.8% active; note: series mostly up to about 57 µM; nearly all actives have a fitted effect of over 65% in size
# VDR inhibitor – blocks the human vitamin D receptor; AID 504847; P11473; Potency, µM, most hits filed as inhibitors; 400,000 tested, 0.93% active; VDR-SRC2-3 peptide fluorescence polarization, 2 h
# Target sequence (P11473 whole entry, looked up): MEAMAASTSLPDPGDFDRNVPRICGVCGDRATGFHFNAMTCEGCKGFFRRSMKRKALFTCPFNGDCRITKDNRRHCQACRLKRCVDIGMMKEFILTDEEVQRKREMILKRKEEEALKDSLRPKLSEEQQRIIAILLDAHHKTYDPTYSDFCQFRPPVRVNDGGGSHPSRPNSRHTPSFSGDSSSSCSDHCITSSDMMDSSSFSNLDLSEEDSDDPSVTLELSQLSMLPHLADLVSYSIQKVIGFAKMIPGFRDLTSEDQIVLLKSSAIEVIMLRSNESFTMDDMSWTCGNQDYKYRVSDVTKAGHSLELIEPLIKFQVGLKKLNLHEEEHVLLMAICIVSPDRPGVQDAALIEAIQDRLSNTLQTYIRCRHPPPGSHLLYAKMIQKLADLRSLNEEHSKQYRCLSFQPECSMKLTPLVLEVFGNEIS
#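 Compounds are added to VDR with labelled SRC2-3 coactivator peptide and held 2 h at room temperature. Inhibition of the VDR–peptide interaction is then read as a change in fluorescence polarization.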
# Hits are given with their value; - = inactive; ? = inconclusive; . = no result given. Only some compounds are listed: those with a hit (about 3.9% of all), similar ones and a draw of the others. Calls come from the whole dose curve; as a rule, active = well fitted curve in the direction sought with a large enough effect; inconclusive = small, poorly fitted or top-dose-only effect, or another doubt; inactive = no such curve, though single readings can be large; an effect the other way counts as inactive or inconclusive.
SMILES,BRCA1 expr up,Tb PFK block,PLK1 PBD block,VDR inhibitor
CN(C)Cc1ccccc1-c1cc(N(C)Cc2ccco2)ncn1,.,.,.,-
COc1ccc(CCn2c(-n3nc(C)cc3C)nc3c2c(=O)[nH]c(=O)n3C)cc1,-,.,2.99µM,-
Nc1nc2c(ncn2C2OC(CO)CC2O)c(=O)[nH]1 (centres undefined),.,.,.,-
Cc1onc(-c2c(F)cccc2Cl)c1C(=O)Nc1cc(S(=O)(=O)N2CCCCC2)ccc1O,-,.,-,-
COc1cccc2nccc(/C=C/c3ccc(N(C)C)cc3)c12,-,.,.,.
COC(=O)C(=Cc1ccncc1)c1cccc2ccccc12,-,.,-,.
Cc1ccc(N2C(=O)C3C4C=CC(CNC(=S)Nc5ccc(Cl)cc5)(O4)C3C2=O)cc1 (centres undefined),-,-,-,-
O=C1N(c2ccccc2)CCN1c1ccccc1,?,-,-,-
Cc1c(NC(=O)c2cc3ccccc3o2)cccc1-n1cnnn1,-,.,-,.
O=C(Nc1ccc2c(c1)ncn2C1CCCCC1)c1ccco1,12.6µM,-,-,-
Cc1nc(N2CCOCC2)c2c(C(=O)N(C)Cc3ccccc3)c(C)oc2n1,.,.,.,-
C[N+](C)(C)C/C=C1/COCO1,-,-,3.36µM,-
CCOC(=O)C1(C)CCCCCN1C(=O)c1snnc1C (centres undefined),-,.,-,.
c1cn2c(-c3ccc(N4CCOCC4)cc3)cncc2n1,-,.,-,.
COc1cccc(-n2nnnc2SCC(=O)Nc2ccc(C(C)=O)cc2)c1,-,-,24µM,?
Cn1c(N)c(C(=O)CSc2ccc3c(c2)OCCO3)c(=O)n(C)c1=O,-,-,-,-
Cc1cc(C(=O)CSc2ccc3c(c2)OCCO3)c(C)n1C1CC1,11.2µM,-,-,-
COc1ccc(N2C(=O)CC(Sc3nnc(-c4ccccc4F)n3C)C2=O)cc1 (centres undefined),-,-,24µM,-
Nc1nc(N=Nc2ccc(O)cc2)cc(=O)[nH]1,-,.,-,.
O=C(/C=C/c1cccc([N+](=O)[O-])c1)OCC(=O)c1ccccc1,-,-,-,-
Cc1cc(/C=C2\C(=O)NN(c3ccccc3)C2=O)c(C)n1-c1ccccc1O,10µM,-,-,-
O=C(CC[C@H]1O[C@@H](n2ccc(=O)[nH]c2=O)[C@H](O)[C@@H]1O)N[C@H](Cc1ccccc1)C(=O)NCc1ccccc1,-,.,-,.
Cc1ccc(C)c(NC(=S)Nc2ncccc2C)c1,7.94µM,-,-,-
COc1ccccc1Cc1nnc(NC(=O)C2CCN(C(=O)c3ccco3)CC2)s1,-,-,26.7µM,?
N#CCCN(C(=S)NC(=O)c1ccco1)c1ccccc1F,-,-,30µM,-
SMILES,BRCA1 expr up,Tb PFK block,PLK1 PBD block,VDR inhibitor
CNCC(O)c1cccc(O)c1 (centres undefined),.,.,.,-
COc1cccc(NC(=O)/C=C/c2ccccc2[N+](=O)[O-])c1,3.2µM,-,-,-
O=C(CSc1nnc(NC(=O)C2CC(=O)N(c3ccc(F)cc3)C2)s1)NCc1ccco1 (centres undefined),-,-,?,79.4µM
S=C(c1ccc(-c2ccc(Cl)cc2Cl)o1)N1CCCCC1,7.9µM,-,-,-
COc1ccc(NC(=O)c2cnc3cc(C)ccn3c2=O)c(OC)c1,.,.,.,-
O=C(NCCc1ccc(Cl)cc1)c1cnc2sc(N3CCCCC3)nn2c1=O,.,.,.,-
Cc1cccc(C(=O)n2c(=S)nc3ccccn32)c1,?,-,24µM,79µM
CC(C)(C)OC(=O)N1CCC(C(=O)Nc2ccc(C(=O)NC3CC3)cc2)CC1,-,.,-,-
CCN(CC)S(=O)(=O)c1ccc(C(=O)NCc2ccc3c(c2)OCO3)cc1,-,-,21µM,-
CC1(C)Cc2c(C#N)c(OCC(=O)c3ccccc3)nc(-c3ccoc3)c2CO1,-,-,26.7µM,?
Cc1cccc2c(/C=C/c3ccc(N(C)C)cc3)ccnc12,-,.,.,.
Cc1ccnc(NC(=O)CCCc2ccccc2)c1,11.2µM,-,-,-
COc1nc(C)nc2c1sc1nc3c(cc12)COC(C)(C)C3,?,-,27µM,-
O=C(c1ccccc1)N1N=C(c2ccc(F)cc2)CC1(O)C(F)(F)F (centres undefined),-,-,-,-
Cc1ccc(OC(C)C(=O)N2CCN(c3ccccn3)CC2)cc1 (centres undefined),-,.,27µM,-
Cc1ccccc1/C=N/NC(=O)c1ccc(-n2cnnn2)cc1,-,-,-,-
c1ccc(C2Nc3cccc4cccc(c34)N2)cc1,-,-,27µM,-
O=S(=O)(Nc1cccnc1)c1cccc(C(F)(F)F)c1,-,-,-,-
